# Laboratory results from paper PMC5540273 (PLoS ONE, 2017).
# System: TRPM6
# Details: concentration: 1 μM, replicates: in singlicate; n = 1
# 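Further: KINOMEscan kinase panel screen.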
row,Compound,%Inh [%]
1,Cc1ccc(C(=O)N2CC[C@@H](O)C2)cc1-n1c(C)cc(OCc2ccc(F)cc2F)c(Br)c1=O,0
2,Oc1cc(Nc2ccnc3cc(I)ccc23)ccc1F [GW552771],26
3,c1ccc(-c2n[nH]cc2Nc2ccnc3ccccc23)nc1 [GW694077],15
4,CC(C)c1nc(-c2cccc(NS(=O)(=O)c3c(F)cccc3F)c2F)c(-c2ccnc(Nc3ccc(N4CCOCC4)nc3)n2)s1 [GSK2008607],57
5,Cn1cc(-c2[nH]c3cc(NC(=O)[C@H](N)C4CCCCC4)cc4c3c2C=NNC4=O)cn1,11
6,C[C@@H](Oc1cc(-n2cnc3cc(-c4ccnc(NCCS(C)(=O)=O)c4)ccc32)sc1C(N)=O)c1ccccc1Cl [GSK907232],0
